Methyltransferases – Primary Screen for Target Class Profiling of Small Molecule Inhibitors of Methyltransferases. calls only at 40 µM. purified enzyme, MTase-Glo SAH luminescence; hits give low values. actives 3.9% (n = 25,000). AID 1745853, 2022; call rule not given here
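Each enzyme was reacted with SAM and its substrate, with compounds tested once at 40 uM; SAH formed was read by MTase-Glo luminescence.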
MTase-Glo ctr – inhibits MTase-Glo coupling enzymes without methyltransferase | shares compounds with Methyltransferases | Potency, µM (highest dose often 57.3 µM), inactives show at the highest dose activity change, negative = inhibition, usual class: inhibitors | MTase-Glo coupled enzymes, SAH conversion luminescence, no MTase | actives 6% (n = 180) | AID 1745851; active = well fitted inhibition curve with a large enough effect; inconclusive = small, poorly fitted or top-dose-only effect; note: potency is the fitted concentration of half-maximal effect
An asterisk follows results filed as active; [ ] = another dose, or the depositor's remark. The full list was thinned out, with hits kept by preference. % is set by controls: 0 for no effect and ±100 for the full control effect.

For COc1ccccc1Nc1ncc2c(n1)CN(C(=O)c1cc3ccccc3n1C)CCN2 the results were Methyltransferases inactive.
CC(=O)O[C@H]1[C@H](OC(=O)C(C)C)[C@]2(C)OC3(CC[C@]2(C)[C@H]2CCC[C@]4(CO4)[C@]12C)COC(=O)C3 (stereo partly drawn) was read as Methyltransferases inactive.
For CN1C(=O)C(c2ccccc2)CC12CCN(c1ccnc(N)n1)CC2 (stereo not drawn) the results were Methyltransferases active and MTase-Glo ctr 5%.
`COc1ccc(C)cc1NS(=O)(=O)c1cc2[nH]c(=O)[nH]c2cc1Cl` gave Methyltransferases inactive.
`CCCC1=Nc2cc(C(=O)NCCCN3CCCCC3CC)ccc2Sc2ccc(C)cc21` (stereo not drawn) gave Methyltransferases active and MTase-Glo ctr -1%.
Screening CNc1nccnc1-c1cccc(CN2CCOCC2)c1 returned Methyltransferases inactive.
For CCCN1C(=O)c2cc(C(=O)NCc3ccc(OC)cc3)nn2CC1(C)C(=O)NC1CCCC1 (stereo not drawn) the results were Methyltransferases inactive.
For CC(C)OCCCNC(=O)C1c2c(n(C)c3ccccc23)SCC(=O)N1c1cccc(Cl)c1 (stereo not drawn) the results were Methyltransferases inactive.
CCCN1C(=O)c2cc(C(=O)NCCCN3CCN(C)CC3)nn2CC1(C)C(=O)NC1CCCC1 (stereo not drawn) was read as Methyltransferases inactive.
`Cc1ccc2nc(N)[nH]c(=O)c2c1Sc1ccncc1` gave Methyltransferases active.
`COC1CCN(c2cc(-c3ccsc3)nc3c(C)noc23)CC1` gave Methyltransferases active and MTase-Glo ctr -5%[85.7 µM].
Cc1cc2c(cc3n2CC(C)(C(=O)NC2CCCCCCC2)N(Cc2ccc4c(c2)OCO4)C3=O)o1 (stereo not drawn) was read as Methyltransferases inactive.
For CC(C)Cn1c(=O)c2ccc(C(=O)NC3CCCCC3)cc2n2c(=O)n(CC(N)=O)nc12 the results were Methyltransferases inactive.
Screening Cn1cc(CN2CCCC(COc3ccccc3C(=O)N3CCCCC3)C2)c2ccccc21 (stereo not drawn) returned Methyltransferases active and MTase-Glo ctr -2%.
For COc1ccccc1CNC(=O)c1ccc2c(=O)nc3c(-c4cccc(F)c4)n[nH]n3c2c1 the results were Methyltransferases inactive.
Screening CC(C)CNC(=O)c1ccc2c(=O)n(C(C)C)c3nn(CC(=O)c4cccc(Cl)c4)c(=O)n3c2c1 returned Methyltransferases inactive.
For O=C(Cn1c(=O)oc2cc(S(=O)(=O)NC3CCCC3)ccc21)N1CCCC1 the results were Methyltransferases inactive.
Screening COc1cccc(OC)c1-c1nc(C(=O)N[C@@H](CC(C)C)C(=O)O)cn1-c1ccnc2cc(Cl)ccc12 returned Methyltransferases inactive.
For COc1ccc2c(c1)C(CN1CCN(CC(=O)OC(C)(C)C)CC1)=CC(C)(C)O2 the results were Methyltransferases inactive.
`CCCn1c(=O)c2ccc(C(=O)NCC(C)C)cc2n2c(=O)n(CC(=O)Nc3ccc(C)c(F)c3)nc12` gave Methyltransferases inactive.
CC1(C)[C@H](Cc2cc(COc3ccccc3)on2)C[C@@H]1NC1CCC1 was read as Methyltransferases inactive.
Screening Cc1ccc(N2C(=O)CSc3c(c4ccccc4n3C)C2C(=O)NCc2ccccc2)cc1Cl (stereo not drawn) returned Methyltransferases inactive.
Screening CSc1ccc(CCN2C(=O)c3ccc(-c4ccco4)n3CC2(C)C(=O)NC2CCCCC2)cc1 (stereo not drawn) returned Methyltransferases inactive.
For CC(C)CN1CC(COc2ccc3ccccc3c2)Oc2ccnc(-c3ccc(OCC(=O)O)cc3)c2C1=O (stereo not drawn) the results were Methyltransferases inactive.
CCOC(=O)c1cc2n(n1)CC(C)(C(=O)NC1CCCCCC1)N(Cc1ccc(CC)cc1)C2=O (stereo not drawn) was read as Methyltransferases inactive.
COc1ccccc1NC(=O)Cn1nc2n(CCC(C)C)c(=O)c3ccccc3n2c1=O was read as Methyltransferases inactive.
`CSc1ccc(CNC(=O)Cn2ccc3cc(S(=O)(=O)N4CCC(C)CC4)ccc32)cc1` gave Methyltransferases inactive.
Nc1nc(NCc2ccc(Cl)cc2Cl)cc(C2CC(O)C2)n1 (stereo not drawn) was read as Methyltransferases active and MTase-Glo ctr -3%.
Screening CCCN1C(=O)c2c(C(=O)NCc3ccc(OC)cc3)ncn2CC1(C)C(=O)NCc1ccc(C)cc1 (stereo not drawn) returned Methyltransferases inactive.
For CS(=O)(=O)N1CCc2c(-c3cnc(N)nc3)nc(N3CCOCC3)nc21 the results were Methyltransferases inactive.
`CCn1c(=O)n(CC)c2cc(S(=O)(=O)Nc3ccc(F)cc3)ccc21` gave Methyltransferases inactive.
`CC(C)CCNC(=O)C1(C)Cn2nc(C(=O)NCC(C)c3ccccc3)cc2C(=O)N1C` (stereo not drawn) gave Methyltransferases inactive.
CC(=O)N1CCN(NC(=O)c2ccc(F)cc2)CC1 was read as Methyltransferases inactive.
COc1ccc(-c2cc3c(cn2)CN(CCc2ccccc2)CCN3)cc1OC was read as Methyltransferases active and MTase-Glo ctr inconclusive.
For CCOc1c(CN(C)C(=O)Cn2cccc(OC)c2=O)cccc1OC the results were Methyltransferases active and MTase-Glo ctr -6%.
Screening Cc1ccccc1NC(=O)CSc1nnc2n(C)c(=O)c3ccc(C(=O)NC4CCCCC4)cc3n12 returned Methyltransferases inactive.
Screening CCOC(=O)c1cc2n(n1)CC(C)(C(=O)NCCOC)N(c1ccc(OCC)cc1)C2=O (stereo not drawn) returned Methyltransferases inactive.
Cc1noc(C)c1-c1cc(-c2ccc(CN(C)C)cc2)cn2cncc12 was read as Methyltransferases active and MTase-Glo ctr -17%[85.7 µM].
CC(C)CCn1c(=O)c2ccccc2n2c(CCC(=O)NC(C)c3ccccc3)nnc12 (stereo not drawn) was read as Methyltransferases inactive.
`CC1(C(=O)NC2CCCC2)Cn2c(cc3ccccc32)C(=O)N1c1ccc(CN2CCOCC2)cc1` (stereo not drawn) gave Methyltransferases inactive.
`CCCSCCCN1C(=O)c2cc3sc(CC)cc3n2CC1(C)C(=O)NC1CCCCC1` (stereo not drawn) gave Methyltransferases inactive.
Screening CC(C)Oc1ccc(CN2C(=O)c3ccc(-c4ccco4)n3CC2(C)C(=O)NC2CCCC2)cc1 (stereo not drawn) returned Methyltransferases inactive.
Screening O=C(Cn1ccc2cc(S(=O)(=O)N3CCCC3)ccc21)NCCc1ccco1 returned Methyltransferases inactive.
For O=C(CCCCCCC(=O)Nc1ccccc1)NO the results were Methyltransferases inactive.
CC(C)c1ccc(-c2cc3n(n2)CC(C)(C(=O)NC2CCCCC2)N(Cc2ccco2)C3=O)cc1 (stereo not drawn) was read as Methyltransferases inactive.
For CN(Cc1ccccc1)C1(C(=O)NC2CCC(O)CC2)Cc2ccccc2C1 (stereo not drawn) the results were Methyltransferases active and MTase-Glo ctr -24%.
For CCc1ccccc1NS(=O)(=O)c1cc2c(cc1Cl)n(C)c(=O)n2C the results were Methyltransferases inactive.
`CCCCN1C(=O)c2cc(C(=O)Nc3cc(Cl)ccc3C)nn2CC1(C)C(=O)NC1CCCC1` (stereo not drawn) gave Methyltransferases inactive.
COc1ccc2[nH]c(CNc3cc(C4CC(N)C4)nc(C)n3)cc2c1 (stereo not drawn) was read as Methyltransferases active and MTase-Glo ctr -1%.
Screening CCCCNC(=O)Cn1ccc2cc(S(=O)(=O)N3CCCCC3)ccc21 returned Methyltransferases inactive.
`Cc1ccc(Cn2c(=O)c3ccccc3n3c(=O)n(CC(=O)NCc4ccc(Cl)cc4)nc23)cc1` gave Methyltransferases inactive.
For O=C(NCc1ccc(Oc2ccccc2)cc1)c1nc(-c2cc(Br)c(O)c(Br)c2)no1 the results were Methyltransferases active.
